Consider 35 compounds from PubChem BioAssay.

In the experiment the test system is Plasmodium falciparum Sir2 (PF13_0152, Sir2A). The experiment can be described thus: Plasmodium falciparum Sir2A binding compounds – biochemical, small-molecule microarray, 635 nm fluorescence, primary screen (AID 1098).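 Note: score merges spot fluorescence intensity with its signal-to-noise ratio.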 To be noted: fluorescence 635 nm, higher = more signal.
The compound `CCOC(=O)C1=CCC(c2ccco2)N(S(=O)(=O)c2ccc(C)cc2)C1` (stereo not given) showed a composite z-score of 1.04. Next, `COCCOC(=O)N1C(=O)[C@@]2(c3cc(C#CCC(C(=O)OC)C(=O)OC)ccc31)[C@H](C(=O)NC[C@H](O)c1ccccc1)[C@H]1C(=O)O[C@H](c3ccccc3)[C@H](c3ccccc3)N1[C@@H]2c1ccc(OCCO)cc1`: 1.18; `CCCNC(=O)[C@@]1(Sc2ccc(C)cc2)CC(=O)N(C(C)C)[C@@H]1c1ccc(CO)cc1I`: 0.0404. `COC(=O)[C@@]1(Cc2ccc(F)cc2)[C@H]2c3cc(C(=O)N4CCCC4)n(C)c3C[C@H]2CN1C(=O)c1ccccc1` gave a composite z-score of 1.24. Next, `O=C1O[C@H](c2ccccc2)[C@H](c2ccccc2)N2[C@H]1[C@@H](C(=O)N1CCCCCCC1)[C@]1(C(=O)Nc3ccc(C#CC4(O)CCCCCC4)cc31)[C@H]2c1ccc(O)cc1`: 1.5. Under `O=C1O[C@H](c2ccccc2)[C@H](c2ccccc2)N2[C@H]1[C@@H](C(=O)O)[C@]1(C(=O)Nc3ccc(C#CC4(O)CCCCCC4)cc31)[C@H]2c1ccc(O)cc1` stands 0.502; under `COCCOC(=O)N1C(=O)[C@@]2(c3ccccc31)[C@H](c1ccccc1OCCO)N1[C@H](c3ccccc3)[C@H](c3ccccc3)OC(=O)[C@H]1[C@@H]2C(N)=O`, 1.28; under `NC(=O)[C@@H]1[C@H]2C(=O)O[C@H](c3ccccc3)[C@H](c3ccccc3)N2[C@H](c2ccc(OCCO)cc2)[C@@]12C(=O)Nc1ccc(C#CCCO)cc12`, 0.344. Under `Cc1cccc([C@H]2C[C@H]3C(Br)=C[C@@H]2C(=O)[C@]32CO2)c1` stands -0.256; under `COc1ccc(C#Cc2ccc3c(c2)[C@]2(C(=O)N3)[C@H](C(=O)Nc3nc4ccccc4s3)[C@H]3C(=O)O[C@H](c4ccccc4)[C@H](c4ccccc4)N3[C@@H]2c2ccccc2OCCO)cc1`, 0.465. The compound `C=CCNC(=O)[C@@H]1[C@H]2C(=O)O[C@H](c3ccccc3)[C@H](c3ccccc3)N2[C@H](c2ccc(OCCO)cc2)[C@@]12C(=O)N(C(=O)OCCOC)c1ccc(C#CCCO)cc12` had a composite z-score of 1.12. With `COCC(=C=CC[C@@H](O)c1cccc(OCCO)c1)CCO`, the composite z-score is 1.03. As for `COCCOC(=O)N1C(=O)[C@@]2(c3cc(C#CC4(O)CCCCCC4)ccc31)[C@H](C(=O)N1CCN(c3ncccn3)CC1)[C@H]1C(=O)O[C@H](c3ccccc3)[C@H](c3ccccc3)N1[C@@H]2c1ccccc1OCCO`, the composite z-score stood at 1.27. `[N-]=[N+]=Nc1ccccc1C[C@]1(C(=O)O)N=C(c2ccc(OCCCO)cc2)O[C@H]1c1ccccc1N=[N+]=[N-]` gave a composite z-score of 0.944. `NC(=O)NCC#Cc1ccc2c(c1)[C@]1(C(=O)N2)[C@H](C(=O)N2CCN(c3ncccn3)CC2)[C@H]2C(=O)O[C@H](c3ccccc3)[C@H](c3ccccc3)N2[C@@H]1c1ccc(OCCO)cc1`: the composite z-score was 0.695. Regarding `CN(C)C(=O)[C@@]1(Cc2ccccc2)COC(c2ccc(OCCCO)cc2)=N1`, the composite z-score was found to be 0.429. Regarding `CCN(CC)c1ccc(N2CC=CC34O[C@@H]5C=CCCOC(=O)C5[C@H]3C(=O)N(CCO)[C@@H]4C2=O)cc1` (stereo not given in full), the composite z-score was -0.0437. Next, `C[C@@H]1ON(c2ccc(I)cc2)[C@H](c2ccc(OC(=O)OC(C)(C)C)cc2)[C@H]1C(=O)N1C(=O)OC[C@H]1Cc1ccccc1`: 0.718; `COc1cc(CO)cc(I)c1O[C@H]1C=C(C(=O)NCCO)C[C@@H](NCC2CCCCC2)[C@@H]1O`: 0.587; `C=CCNC(=O)[C@@H]1[C@H]2C(=O)O[C@H](c3ccccc3)[C@H](c3ccccc3)N2[C@H](c2ccc(O)cc2)[C@@]12C(=O)Nc1ccc(C#CCC(C(=O)OC)C(=O)OC)cc12`: 0.445. Take `CCOC(=O)C1=C[C@@H](c2ccccc2)N(S(=O)(=O)c2ccc(C)cc2)[C@H]1c1ccccc1`: the composite z-score turned out to be 0.394. Next, `[N-]=[N+]=NC[C@H](Cc1ccccc1)NC(=O)c1ccccc1`: -0.554; `COc1ccc(C(O)C2C=CC3C(=O)N(c4ccccc4)C(=O)C3N2Nc2ccccc2F)cc1` (stereo not given): 1.47; `C#C[C@@H](CC)O[Si](C#CCCCC#N)(C(C)C)C(C)C`: 0.329. As to `CCCCCCCCCCC(O)C1C=CC2C(=O)N(C)C(=O)C2N1Nc1cc(OC)c(OC)c(OC)c1` (stereo not given), the composite z-score turned out to be 1.05. In turn, `C=C[C@H](C)[C@H](OC(=O)Nc1ccc(OC)cc1)c1ccc(OCCO)cc1` came in with a composite z-score of 0.515. As for `COCCOC(=O)N1C(=O)[C@@]2(c3cc(C#CC4(O)CCCCCC4)ccc31)[C@H](c1ccc(OCCO)cc1)N1[C@H](c3ccccc3)[C@H](c3ccccc3)OC(=O)[C@H]1[C@@H]2C(=O)Nc1nc2ccccc2s1`, the composite z-score was 1.41. Compound `O=c1cccc(-c2ccco2)o1` came in with a composite z-score of 1.28.

Consider `CN(C)C(=O)[C@@]1(Cc2ccccc2N=[N+]=[N-])N=C(c2ccc(OCCCO)cc2)O[C@H]1c1ccccc1`, for which the composite z-score amounted to 1.36. `CC(C)[C@H]1NC(=O)[C@@]23C(=O)N[C@@H](Cc4ccccc4)C2[C@H](C)[C@@]2(C)O[C@H]2C3/C=C/CCC/C=C/CNC(=O)[C@H](Cc2ccccc2)NC1=O` (stereo not given in full) returned a composite z-score of 1.39. For `C=CCC(OC(C)=O)[C@@H]1[C@@H](N(Cc2cc3ccccc3o2)C(=O)c2ccc(-c3ccccc3)cc2)c2cc(OCCCO)ccc2N1C(=O)Cc1ccc(OC)cc1` (stereo not given in full), the composite z-score turned out to be 0.104.

`[N-]=[N+]=NCc1ccccc1[C@H]1OC(c2ccc(OCCCO)cc2)=N[C@@]1(CCS(=O)(=O)c1ccccc1)C(=O)NCc1ccccc1`: the composite z-score worked out at 1.26. The compound `CC(=O)n1cc(C(O)C2C=CC3C(=O)N(c4ccccc4)C(=O)C3N2Nc2ccc(C(C)C)cc2)c2ccccc21` (stereo not given) showed a composite z-score of 1.17. Under `C=C(COC)C(=O)CC[C@H](OC(C)=O)c1ccc(OCCO)cc1` stands 0.761. As for `Cc1ccccc1C(O)C1C=CC2C(=O)NC(=O)C2N1Nc1ccc(Cl)cc1Cl` (stereo not given), the composite z-score was 1.21.
